Source: PubChem BioAssay (NCATS)
Inconclusive results are not listed. Calls of active or inactive are those of the source. Calls come from the whole dose curve; as a rule, active = well fitted inhibition curve with a large enough effect; inconclusive = small, poorly fitted or top-dose-only effect; inactive = no such curve, though single readings can be large or run the other way.

The compounds below were run against Cytochrome P450 2C9 (Homo sapiens) (UniProt P11712) (assay: qHTS Assay for Inhibitors and Substrates of Cytochrome P450 2C9 (AID 883; note: nearly all actives have a fitted effect of over 60% in size)). Conditions: recombinant CYP2C9, luciferin-H luminescence, 60 min; series mostly up to 57.1 µM.
Chain of Cytochrome P450 2C9 (Homo sapiens) (P11712 whole entry, looked up): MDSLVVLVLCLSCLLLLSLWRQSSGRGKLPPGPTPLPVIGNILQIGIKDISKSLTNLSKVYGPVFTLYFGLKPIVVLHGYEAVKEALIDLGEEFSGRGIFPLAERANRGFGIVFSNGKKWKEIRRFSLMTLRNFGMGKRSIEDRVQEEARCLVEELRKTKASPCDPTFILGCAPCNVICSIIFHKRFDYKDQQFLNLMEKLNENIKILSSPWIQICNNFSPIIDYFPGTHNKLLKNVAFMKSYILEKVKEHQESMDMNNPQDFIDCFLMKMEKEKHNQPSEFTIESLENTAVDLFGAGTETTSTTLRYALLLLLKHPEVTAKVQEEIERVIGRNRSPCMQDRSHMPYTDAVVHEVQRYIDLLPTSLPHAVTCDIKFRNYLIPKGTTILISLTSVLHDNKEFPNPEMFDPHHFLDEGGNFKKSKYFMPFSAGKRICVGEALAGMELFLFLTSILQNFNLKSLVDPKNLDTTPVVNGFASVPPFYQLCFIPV
Procedure: NIH Molecular Libraries Screening Centers Network [MLSCN] NIH Chemical Genomics Center [NCGC] MLSCN Grant: None NCGC Assay Overview: The P450 gene superfamily is involved in the metabolism and clearance of xenobiotics. This assay used human CYP2C9 to measure the hydroxylation of deoxyluciferin (Luciferin-H; P450 Glo-Buffer) to luciferin. The luciferin is then measured by luminescence after the addition of a luciferase detection reagent. Luciferin-H concentration in the assay was equal to its Michaelis constant KM for CYP2C9. Inhibitors and some substrates limit the production of luciferin, and decrease measured luminescence.
NCGC Assay Protocol Summary: Two uL of enzyme and substrate mix (final concentrations: 10nM CYP2C9, 100uM Luciferin-H, 25mM KPO4) were dispensed into a white, solid bottom 1536-well microtiter plate. 23nL of compound was transferred by a pin tool. The plate was incubated at 37C for 10 min. Two uL of an NADPH regeneration solution (Promega supplied reagent) was dispensed and the reaction was allowed to continue for 60 min at 37C. Then the reaction was stopped by reconstituted P450 Glo-Buffer. After another 20 min of incubation the plate was read on the ViewLux (Perkin Elmer) at 60 sec exposure and 2x2 binning. This protocol was carried out with Promega-Glo reagents and further information can be found at http://www.promega.com/tbs/tb325/tb325.pdf. Data were normalized to the to AC100 inhibition (57uM sulphaphenazole). Keywords: P450, CYP2C9, Luciferase, MLSMR, MLSCN, NIH Roadmap, qHTS, NCGC
Potency is the fitted concentration of half-maximal effect.

Potency, inactive:
Cc1c(C(=O)O)c(O)cc2c1C(=O)c1c(O)c([C@@H]3O[C@H](CO)[C@@H](O)[C@H](O)[C@@H]3O)c(O)c(O)c1C2=O
CC(C)C[C@@H](CC(=O)N[C@@H](CCCN)CC(=O)N[C@@H]1CCCC[C@H]1C(=O)N[C@H](CC(=O)N[C@@H](CCC(=O)O)CC(=O)O)Cc1c[nH]c2ccccc12)NC(=O)[C@@H]1CNCC[C@H]1N
CC(C)C[C@@H](CC(=O)N[C@@H](CCC(=O)O)CC(=O)O)NC(=O)[C@@H]1CNCC[C@H]1NC(=O)C[C@@H](NC(=O)C[C@H](Cc1c[nH]c2ccccc12)NC(=O)[C@@H]1CCCC[C@H]1N)C(C)C
CC(C)[C@@H](CC(=O)N[C@@H]1CCCC[C@H]1C(=O)N[C@H](CC(=O)N[C@@H](CCC(=O)O)CC(=O)O)Cc1c[nH]c2ccccc12)NC(=O)C[C@H](Cc1c[nH]c2ccccc12)NC(=O)[C@@H]1CNCC[C@H]1N
CC(C)C[C@@H](CC(=O)N[C@@H](CCC(=O)O)CC(=O)O)NC(=O)[C@@H]1CNCC[C@H]1NC(=O)C[C@H](CCCN)NC(=O)C[C@H](Cc1ccccc1)NC(=O)[C@@H]1CCCC[C@H]1N
O=c1cc(-c2ccccc2)oc2cc(O[C@H]3O[C@H](CO)[C@@H](O)[C@H](O)[C@@H]3O)c(O)c(O)c12
O=c1ccn([C@H]2O[C@H](CO)[C@@H](O)[C@@H]2O)c(=O)[nH]1
CC(C)[C@@H](CC(=O)N[C@@H]1CCNC[C@H]1C(=O)N[C@H](CC(=O)N[C@@H](CCC(=O)O)CC(=O)O)Cc1c[nH]c2ccccc12)NC(=O)C[C@H](Cc1c[nH]c2ccccc12)NC(=O)[C@@H]1CCCC[C@H]1N
CN1CCc2cc3c(cc2C(=O)Cc2ccc4c(c2C1)OCO4)OCO3
COc1ccc(-c2coc3ccc(O[C@@H]4O[C@@H](COC(C)=O)[C@@H](OC(C)=O)[C@@H](OC(C)=O)[C@H]4OC(C)=O)c(OC(C)=O)c3c2=O)cc1
NCCC[C@@H](CC(=O)N[C@@H]1CCNC[C@H]1C(=O)N[C@H](CC(=O)N[C@@H](CCC(=O)O)CC(=O)O)Cc1ccccc1)NC(=O)C[C@H](Cc1ccccc1)NC(=O)[C@@H]1CNCC[C@H]1N
CC(C)C[C@@H](CC(=O)N[C@H](CC(=O)N[C@@H]1CCNC[C@H]1C(=O)N[C@H](CC(=O)N[C@@H](CCC(=O)O)CC(=O)O)Cc1ccccc1)C(C)C)NC(=O)[C@@H]1CNCC[C@H]1N
CC(C)[C@@H](CC(=O)N[C@@H]1CCCC[C@H]1C(=O)N[C@H](CC(=O)N[C@@H](CCC(=O)O)CC(=O)O)Cc1ccccc1)NC(=O)C[C@H](Cc1c[nH]c2ccccc12)NC(=O)[C@@H]1CNCC[C@H]1N
CC(C)C[C@@H](CC(=O)N[C@@H](CCC(=O)O)CC(=O)O)NC(=O)[C@@H]1CNCC[C@H]1NC(=O)C[C@@H](NC(=O)C[C@H](Cc1ccccc1)NC(=O)[C@@H]1CCCC[C@H]1N)C(C)C
NCCC[C@@H](CC(=O)N[C@@H]1CCNC[C@H]1C(=O)N[C@H](CC(=O)N[C@@H](CCC(=O)O)CC(=O)O)Cc1ccccc1)NC(=O)C[C@H](CO)NC(=O)[C@@H]1CCCC[C@H]1N
NCCC[C@@H](CC(=O)N[C@@H]1CCCC[C@H]1C(=O)N[C@H](CC(=O)N[C@@H](CCC(=O)O)CC(=O)O)Cc1c[nH]c2ccccc12)NC(=O)C[C@H](Cc1ccccc1)NC(=O)[C@@H]1CNCC[C@H]1N
CC(C)[C@@H](CC(=O)N[C@@H]1CCCC[C@H]1C(=O)N[C@H](CC(=O)N[C@@H](CCC(=O)O)CC(=O)O)Cc1ccccc1)NC(=O)C[C@H](Cc1c[nH]c2ccccc12)NC(=O)[C@@H]1CCCC[C@H]1N
CC(C)C[C@@H](CC(=O)N[C@@H](CCCN)CC(=O)N[C@@H]1CCNC[C@H]1C(=O)N[C@H](CC(=O)N[C@@H](CCC(=O)O)CC(=O)O)Cc1ccccc1)NC(=O)[C@@H]1CCCC[C@H]1N
CC(C)C[C@@H](CC(=O)N[C@@H](CCC(=O)O)CC(=O)O)NC(=O)[C@@H]1CCCC[C@H]1NC(=O)C[C@@H](NC(=O)C[C@H](Cc1ccccc1)NC(=O)[C@@H]1CNCC[C@H]1N)C(C)C
CC(C)[C@@H](CC(=O)N[C@@H]1CCCC[C@H]1C(=O)N[C@H](CC(=O)N[C@@H](CCC(=O)O)CC(=O)O)Cc1ccccc1)NC(=O)C[C@H](Cc1ccccc1)NC(=O)[C@@H]1CCCC[C@H]1N
NCCC[C@@H](CC(=O)N[C@@H]1CCNC[C@H]1C(=O)N[C@H](CC(=O)N[C@@H](CCC(=O)O)CC(=O)O)Cc1ccccc1)NC(=O)C[C@H](Cc1c[nH]c2ccccc12)NC(=O)[C@@H]1CCCC[C@H]1N

Potency, active:
CC(C)c1cccc2c([Si](C)(C)C)c3c(nc12)-c1cccc(=O)n1C3 2 µM
CCC/C=C(\CCC)C(NS(=O)(=O)c1ccc(Cl)cc1)c1ccccc1 (stereo not given) 2.51 µM
C[C@@H](C(=O)Cc1ccc2ccccc2c1)[C@@H]1C[C@@]1(C)[C@@H](NP(=O)(c1ccccc1)c1ccccc1)c1ccccc1 3.16 µM
CCCCC#Cc1ccccc1CC(=O)Nc1ccccc1 2.51 µM
COC(=O)[C@@]1(Cc2ccc(OC)cc2)[C@H]2c3cc(C(=O)N4CCCC4)n(CCc4c[nH]c5cc(F)ccc45)c3C[C@H]2CN1C(=O)c1ccccc1 3.16 µM
C=C[C@@]1(C)C=C2CC[C@@H]3[C@](C)(CCC[C@@]3(C)C(=O)O)[C@H]2CC1 6.31 µM
O=c1cc(-c2ccc(O)c(O)c2)oc2cccc(O)c12 7.94 µM
C=C1CC[C@@H](O)C/C1=C/C=C1\CCC[C@]2(C)[C@@H]1CC[C@H]2[C@@H](C)/C=C\[C@@H](C)C(C)C 20 µM
O=c1c(O)c(-c2ccccc2)oc2cc(O)cc(O)c12 3.16 µM
COC(=O)[C@H](C)[C@H]1C[C@]1(C)[C@H](NC(=O)OCc1ccccc1)c1ccccc1 2 µM
O=C(CCc1ccc(O)cc1)c1c(O)cc(O)cc1O[C@@H]1O[C@@H](CO)[C@@H](O)[C@@H](O)[C@H]1O 31.6 µM
CCC/C=C(\CCC)C(NS(=O)(=O)c1cccc2cccnc12)c1ccc(C(=O)OC)cc1 (stereo not given) 1.58 µM
COc1cccc2oc(-c3ccc(O)cc3)cc(=O)c12 12.6 µM
O=c1cc(-c2ccccc2O)oc2c(O)c(O)ccc12 1.26 µM
CCC/C=C(\CCC)C(NS(=O)(=O)c1ccc(Cl)cc1)c1ccc(C(=O)OC)cc1 (stereo not given) 3.16 µM
CCC/C=C(\CCC)C(NC(=O)c1cccs1)c1ccc(C(=O)OC)cc1 (stereo not given) 2 µM
CCCC[C@@H]1C[C@H]1C(NC(=O)c1ccco1)c1ccc(-c2ccccc2)cc1 (stereo not given in full) 3.16 µM
O=C(NCCc1c[nH]c2ccccc12)[C@@H]1C[C@H]1[C@@H](NP(=O)(c1ccccc1)c1ccccc1)c1ccccc1 0.251 µM
CCCC[C@@H]1C[C@H]1C(NC(=O)c1ccccc1)c1ccccc1 (stereo not given in full) 7.94 µM
